# Fewer than 10 of roughly 8,000 compounds were called active. No rule for the calls is given here. These entries were drawn from the full list.
# Test system: hedgehog, isoform A (Drosophila melanogaster)
# Experiment: Drosophila hedgehog isoform A inhibitors, primary screen, biochemical, plate reader, single concentration (AID 588832);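 also: 0% = neutral control wells and 100% = positive control wells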
# Settings: Biochemical plate reader assay, at 30.3 µM, stronger effect = higher value
row,Compound,inhibition
1,CC(=O)c1ccc(NC(=O)CCS(=O)(=O)c2ccc3c(c2)n(C)c(=O)c(=O)n3C)cc1,1.81% (inactive)
2,CC(=O)c1ccc(NC(=O)C2CCCN2S(=O)(=O)c2ccc(C)cc2)cc1 (stereo unspecified),15.4% (inactive)
3,COc1cc2c(cc1OC)CN(C(=O)c1ccc3[nH]c(C)c(C)c3c1)CC2,8.74% (inactive)
4,CC(=O)Oc1cc2cccc(OC(C)=O)c(=O)c2c(OC(C)=O)c1OC(C)=O,57.6% (active)
5,C/C=C(/C)C(=O)OC1c2c(ccc3ccc(=O)oc23)OC(C)(C)C1OC(=O)/C(C)=C\C (stereo unspecified),5.23% (inactive)
6,CC(=O)O[C@H]1C(=O)[C@@]2(C)C([C@H](OC(=O)c3ccccc3)[C@]3(O)C[C@H](OC(=O)[C@H](O)[C@@H](NC(=O)c4ccccc4)c4ccccc4)C(C)=C1C3(C)C)[C@]1(OC(C)=O)CO[C@@H]1C[C@H]2O (stereo partly specified),5.12% (inactive)
7,O=C1C=CC2=C3c4cc(O)c(O)cc4CC3(O)COC2=C1O (stereo unspecified),70.4% (active)
8,Cc1cc2ccccc2n1CCNC(=O)C(C)(C)C,57.3% (active)
9,Cc1cc2cc(CNS(=O)(=O)c3ccccc3)ccc2n1C,7.14% (inactive)
10,CCc1cccc(NC2c3ccccc3C(=O)N2c2ccc(C)cn2)c1 (stereo unspecified),5.06% (inactive)
11,CC1CCCN(C(c2ccccc2)c2sc3ncnn3c2O)C1 (stereo unspecified),5.06% (inactive)
12,O=C(c1cnn(-c2ccccc2)c1-n1cccc1)N1CCN(C2CCCCC2)CC1,9.55% (inactive)
13,CCCCCCc1cc2cc(/C(N)=N/NC(=O)c3ccncc3)c(=O)oc2cc1O,10.7% (inactive)
14,Cn1c(=O)cc(N2CCc3ccccc32)[nH]c1=O,1.79% (inactive)
15,CC(=O)Oc1cc(O)c2c(=O)c(OC(C)=O)c(-c3ccc(OC(C)=O)c(OC(C)=O)c3)oc2c1,19.3% (inactive)
16,CCCNC(=O)CS(=O)(=O)Cc1nc(-c2ccccc2C)oc1C,24.1% (inactive)
17,CC1CC(=O)c2c(cc3c(-c4c(O)cc(O)c5c(O)c6c(cc45)OC(C)CC6=O)c(O)cc(O)c3c2O)O1 (stereo unspecified),6.56% (inactive)
18,O=C(O)c1cccc(N2C(=O)C3CC=C(Cl)CC3C2=O)c1 (stereo unspecified),14.9% (inactive)
19,CCOc1ccc(NC(=O)c2cccc(NC3=NC4CS(=O)(=O)CC4S3)c2)cc1 (stereo unspecified),5.12% (inactive)
20,C[C@@H]1Cc2c(O)c(O)cc(O)c2C(=O)O1,4.89% (inactive)
21,CCOC(=O)c1ccc(NC(=O)COc2cc(=O)n(CC)c3ccccc23)cc1,4.17% (inactive)
22,COc1ccc(CNC(=O)COc2cc3c(c4oc(=O)cc(C)c24)CCC(C)(C)O3)cc1OC,5.12% (inactive)
23,Cc1cc2cc(CNC(=O)c3ccc(S(=O)(=O)N4CCCCC4)cc3)ccc2[nH]1,5.36% (inactive)

row,Compound,inhibition
1,COc1ccccc1C(=O)OCn1nnc2ccccc2c1=O,-5% (inactive)
2,CCC(NS(=O)(=O)c1ccc(C)cc1)C(=O)N1CCN(c2ccccn2)CC1 (stereo unspecified),20.8% (inactive)
3,CCc1nn(CC(=O)N2CCN(C)CC2)c(=O)c2cccn12,5.06% (inactive)
4,O=C(NCc1cn2ccsc2n1)c1c(F)cccc1Cl,5.46% (inactive)
5,Cc1noc(C)c1S(=O)(=O)N1CCN(C(c2ccccc2)c2ccc(Cl)cc2)CC1 (stereo unspecified),8.33% (inactive)
6,CCOC(=O)C(C)n1cnc2c(nnn2-c2ccc(F)cc2)c1=O (stereo unspecified),7.02% (inactive)
7,COc1c2c(c(C)c3c1C(=O)OC3)O[C@@]1(C)CC[C@@]3(O)C(C)(C)OC(=O)CC[C@]3(C)[C@H]1C2,-1.82% (inactive)
8,O=C(CSc1nc2c(c(=O)n1-c1ccccc1)SCC2)N1CCN(c2ccccc2)CC1,5.23% (inactive)
9,O=c1cc(-c2ccc(O)cc2)oc2c(O)c(O)c(O)c(O)c12,89.5% (active)
10,Clc1ccccc1C1CC(c2ccccc2)Nc2ncnn21 (stereo unspecified),8.33% (inactive)
11,COc1cccc(C2c3[nH]c4ccccc4c3C[C@H]3C(=O)N(c4ccccc4C(=O)N4CCCC4C(=O)O)C(=O)N23)c1 (stereo partly specified),-3.51% (inactive)
12,Cc1ccc(-c2nc(CS(=O)CC(=O)NCCCN3CC(C)CC(C)C3)c(C)o2)cc1 (stereo unspecified),3.85% (inactive)
13,CCCCNC(=S)NCc1ccc2[nH]c(C)cc2c1,-0.909% (inactive)
14,Cc1c(S(=O)(=O)Nc2cc(Cl)ccc2Cl)c(=O)n(C)c(=O)n1C,5.23% (inactive)
15,COc1ccc(-c2cc(=O)oc3c(C)c(OC(C)C(=O)NCc4ccccn4)ccc23)cc1 (stereo unspecified),4.89% (inactive)
16,COc1ccc(NC(=O)c2cc(CC(C)C)on2)cc1OC,8.45% (inactive)
17,Cc1c(S(=O)(=O)Nc2cccc(Cl)c2)c(=O)n(C)c(=O)n1C,0.909% (inactive)
18,CC(C)COC(=O)C1C2C=CC3(CN(C4CCCC4)C(=O)C13)O2 (stereo unspecified),8.33% (inactive)
19,CCOC(=O)N1CCC(N2Cc3cccc(C(=O)N4CCN(C5CCCCC5)CC4)c3C2=O)CC1,5.77% (inactive)
20,Cc1cc2c(cc(C(=O)N3CCC(C(=O)N4CCCC4)CC3)n2Cc2c(F)cccc2Cl)o1,6.84% (inactive)
21,CCCc1cc(C(=O)NCC(C)C)no1,5.23% (inactive)
22,COCCn1c(SCC(=O)N2CCCc3ccccc32)nc2c(c1=O)SC(C)C2 (stereo unspecified),5.36% (inactive)
23,CCN1C(=O)c2ccccc2S(=O)c2ccc(C(=O)NCCCN3CCCC3=O)cc21 (stereo unspecified),-4.3% (inactive)

row,Compound,inhibition
1,Cc1cc(Nc2cccc(F)c2)n2nc(C)nc2n1,-2.57% (inactive)
2,COC(=O)C(N)CCCCN (stereo unspecified),3.45% (inactive)
3,COC(=O)c1ccccc1NC(=O)C1CCCN(c2nnc(-n3cccc3)s2)C1 (stereo unspecified),0.909% (inactive)
4,Cc1ccc(S(=O)(=O)NCc2ccc3[nH]c(C)cc3c2)cc1,3.57% (inactive)
5,COc1ccc(NC(=O)c2cc(S(=O)(=O)N3CCc4ccccc43)cn2C)cc1,-3.51% (inactive)
6,COc1ccc(S(=O)(=O)Cc2ccc(C(=O)NC3CCCC3)o2)cc1,8.33% (inactive)
7,Cc1ccc(C(=O)NCCSc2c(C)[nH]c3ccccc23)cc1[N+](=O)[O-],3.51% (inactive)
8,COc1ccc(C(=O)NCc2ccc3c(c2)cc(C)n3C)cc1,5.23% (inactive)
9,CC(=O)c1ccc(N2CCN(C(=O)c3ccc(NC4=NC5CS(=O)(=O)CC5S4)cc3)CC2)cc1 (stereo unspecified),3.39% (inactive)
10,CCOc1ccc(-n2c(SCC(=O)N3CCc4ccccc43)nnc2-c2c[nH]c3ccccc23)cc1,13.3% (inactive)
11,Cc1cc(Cl)cc2sc(NC(=O)c3ccco3)nc12,3.57% (inactive)
12,NC(=O)c1cccc2c1C(=O)N(C1CCCCC1)C2,6.78% (inactive)
13,O=C(COc1ccc2c(-c3ccccc3)cc(=O)oc2c1)N1C[C@H]2C[C@@H](C1)c1cccc(=O)n1C2,1.72% (inactive)
14,COc1ccc(N(C(=O)c2ccncc2)S(=O)(=O)c2ccc(OC)c(OC)c2)cc1,11.1% (inactive)
15,CC(NC(=O)c1ccc(NC2=NC3CS(=O)(=O)CC3S2)cc1)c1ccccc1 (stereo unspecified),5.06% (inactive)
16,CC1Cc2ccccc2N1C(=O)c1cnc2sccn2c1=O (stereo unspecified),-0.943% (inactive)
17,Cc1cccc(C(=O)N2CCN(Cc3ccc4c(c3)OCO4)CC2)c1,5.77% (inactive)
18,c1ccc(Nc2nc3ccccc3n3nnnc23)cc1,1.79% (inactive)
19,COc1ccccc1C1C(C(N)=O)=C(C)Nc2nc(-c3ccc(Cl)cc3)nn21 (stereo unspecified),19.2% (inactive)
20,COC(=O)C1=C(C)Nc2ccc(C)cc2S1,0% (inactive)
21,Cc1cccc(N2CCN(C(=O)CCC(=O)N3CC(C)Oc4ccc(C)cc43)CC2C)c1 (stereo unspecified),5.06% (inactive)
22,CCOc1ccc(-c2nc(CS(=O)(=O)CC(=O)NCc3ccc(F)cc3)c(C)o2)cc1,3.57% (inactive)
23,COC(=O)C1=C(C)n2cnnc2NC1c1ccc(Cl)cc1 (stereo unspecified),15% (inactive)

row,Compound,inhibition
1,O=C1C=C(O)c2cccc(O)c2C1=O,9.84% (inactive)
2,COc1cccc(-c2nc(C(=O)NCC3CCCO3)cc3c2[nH]c2ccccc23)c1 (stereo unspecified),0.0615% (inactive)
3,Cc1cc(Nc2ccc(C(C)C)cc2)n2ncnc2n1,6.72% (inactive)
4,COc1ccc(CNS(=O)(=O)c2cc3c(cc2Cl)NC(=O)CO3)cc1,7.24% (inactive)
5,Cc1ccc(C)c(N2CCN(C(=O)c3cc(S(=O)(=O)N4CCOCC4)cn3C)CC2)c1,8.45% (inactive)
6,COc1cc(OC)cc(C(=O)OCn2nnc3ccccc3c2=O)c1,0% (inactive)
7,NC(=O)c1c(NC(=O)c2c(F)cccc2F)sc2c1CCN(Cc1ccccc1)C2,0% (inactive)
8,CC(=O)NCCn1c(C)cc2ccccc21,0% (inactive)
9,O=C(C1COc2ccccc2O1)N1CCn2c(nc3ccccc32)C1 (stereo unspecified),4.17% (inactive)
10,CCOC(=O)c1c(C)c(-c2ccccc2)n(CC(=O)N2CCCC2)c1C,0.909% (inactive)
11,Cn1c(=O)c2c(SCc3ccccn3)nc(CC(C)(C)C)nc2n(C)c1=O,4.58% (inactive)
12,COc1ccc(-c2cn3c(C)c(C(=O)Nc4ccncc4)sc3n2)cc1,9.74% (inactive)
13,Cc1cc2ccccc2n1CCNC(=O)C(C)C,5.17% (inactive)
14,C=CC[C@]12C[C@@H](OC)C(=O)C=C1O[C@@H](c1ccc(OC)c(OC)c1)[C@H]2C,8.62% (inactive)
15,Cc1cc2c(cc1S(=O)(=O)N1CCCCC1)OCC(=O)N2,10.9% (inactive)
16,O=c1ccc2cc(S(=O)(=O)N3CCN(c4ccccc4F)CC3)ccc2[nH]1,-3.85% (inactive)
17,O=C1C=C(O)c2c(O)cc(O)c(O)c2C1=O,93.1% (active)
18,Cn1cccc1Cc1nnc(SCC(=O)Nc2ccc(F)cc2)n1CCc1ccccc1,17.4% (inactive)
19,CCC1=Nc2cc(C(=O)O)ccc2Sc2ccccc21,1.79% (inactive)
20,O=C(Nc1ccccc1Cl)c1ccc2c(c1)N(Cc1ccc(F)cc1)C(=O)CS2=O (stereo unspecified),15% (inactive)
21,CCN(Cc1ccccc1)S(=O)(=O)c1cc(C(=O)OC)n(C)c1,6.72% (inactive)
22,Cc1cc(C)cc(N2CC(c3nc4ccccc4n3C)CC2=O)c1 (stereo unspecified),5.06% (inactive)

# Source: PubChem BioAssay AID588832 (Broad Institute, 2011)
